Source: the antibiotic and cytotoxicity screens of Wong et al. (2023)
The campaign covered roughly 39,000 compounds. About 1,500 (3.8%) were called active. Shown is part of a subset that was picked to be rich in actives.

System: HSkMC (human skeletal muscle cells)
Assay: cytotoxicity call (relative viability < 0.9)
Settings: 10 µM

| Structure (SMILES) | cytotoxicity call |
| --- | --- |
| O=c1[nH]c(=O)n([C@H]2C[C@H](O)[C@@H](CO)O2)cc1C(F)(F)F | inactive |
| C[C@@H]1CN([C@@H](C)CO)C(=O)c2cc(NC(=O)Nc3ccccc3)ccc2O[C@@H]1CN(C)C(=O)Nc1cccc2ccccc12 | active |
| COCCNC(=O)C[C@H]1CC[C@@H]2[C@H](COC[C@H](O)CN2C(=O)Nc2ccc3c(c2)OCO3)O1 | inactive |
| COCC(=O)N1C[C@@H](C)[C@@H](OC)CN(C)C(=O)c2ccc(NC(=O)Nc3cccc(F)c3)cc2OC[C@@H]1C | inactive |
| COc1ccc(C[C@H](N)C(=O)N[C@H]2[C@@H](O)[C@H](n3cnc4c(N(C)C)ncnc43)O[C@@H]2CO)cc1 | active |
| CC1(C)CCC2(C(=O)O)CCC3(C)C(=CCC4C5(C)CCC(O)C(C)(C)C5CCC43C)C2C1 (configuration not stated) | inactive |
| C[C@@H]1CN([C@H](C)CO)C(=O)c2cc(NC(=O)Nc3ccc4c(c3)OCO4)ccc2O[C@@H]1CN(C)Cc1ccc(Oc2ccccc2)cc1 | active |
| C[C@@H]1CN([C@H](C)CO)C(=O)c2cccc(NS(=O)(=O)c3ccccc3)c2O[C@@H]1CN(C)CC1CC1 | inactive |
| C[C@H]1CN([C@@H](C)CO)C(=O)Cc2cc(NC(=O)Cc3cn(C)c4ccccc34)ccc2O[C@H]1CN(C)C(=O)Nc1cccc2ccccc12 | inactive |
| C[C@@H]1CCCCO[C@H](CN(C)C(=O)C2CCCCC2)[C@H](C)CN([C@H](C)CO)C(=O)c2cc(NC(=O)Cc3ccccc3)ccc2O1 | inactive |
| C[C@H](CO)N1C[C@H](C)[C@H](CN(C)S(C)(=O)=O)OCCCC[C@H](C)Oc2ccc(NC(=O)CCCN(C)C)cc2C1=O | inactive |
| Cc1ccc2c(Cl)cc(Cl)c(O)c2n1 | inactive |
| C[C@@H]1CN([C@H](C)CO)C(=O)c2cccc(NC(=O)c3cnccn3)c2O[C@@H]1CN(C)CC1CCCCC1 | inactive |
| C[C@@H]1CCCCO[C@@H](CN(C)C(=O)Cc2ccccc2)[C@@H](C)CN([C@H](C)CO)C(=O)c2cc(NC(=O)Nc3ccc(C(F)(F)F)cc3)ccc2O1 | inactive |
| C[C@@H]1CCCCO[C@H](CN(C)S(=O)(=O)c2cccs2)[C@@H](C)CN([C@H](C)CO)C(=O)c2cc(NC(=O)Nc3ccc(C(F)(F)F)cc3)ccc2O1 | inactive |
| COc1ccccc1NC(=O)N(C)C[C@@H]1OCc2ccccc2-c2c(n(C)c3ccccc23)C(=O)N([C@@H](C)CO)C[C@H]1C | inactive |
| COc1ccc(CN(C)C[C@H]2Oc3ccc(NC(=O)C4CC4)cc3CC(=O)N([C@@H](C)CO)C[C@H]2C)cc1 | inactive |
| NC1CCN(C(=O)c2c[nH]c3ccccc23)CC1 | inactive |
| C[C@H]1CN([C@@H](C)CO)C(=O)Cc2cc(NS(=O)(=O)c3cccs3)ccc2O[C@H]1CN(C)Cc1ccc(Oc2ccccc2)cc1 | inactive |
| C[C@H](CO)N1C[C@H](C)[C@H](CN(C)Cc2ccccc2C(F)(F)F)OCc2ccccc2-c2c(n(C)c3ccccc23)C1=O | active |
| C[C@H](CO)N1C[C@H](C)[C@@H](CN(C)Cc2ccc(C(F)(F)F)cc2)Oc2ccc(NC(=O)CCC(F)(F)F)cc2C1=O | inactive |
| C[C@@H]1CN([C@H](C)CO)C(=O)c2cc(NC(=O)Cc3ccccc3)ccc2O[C@@H](C)CCCCO[C@@H]1CN(C)C(=O)C1CCCCC1 | inactive |
| CC(N)(Cc1ccc2c(c1)OCO2)C(=O)O (configuration not stated) | inactive |
| COc1ccc(S(=O)(=O)N(C)C[C@H]2Oc3ccc(NC(=O)Nc4cccc5ccccc45)cc3C(=O)N([C@H](C)CO)C[C@H]2C)cc1 | inactive |

| Structure (SMILES) | cytotoxicity call |
| --- | --- |
| COC(=O)C[C@@H]1CC[C@@H]2[C@H](COC[C@H](O)CN2S(=O)(=O)c2ccc(F)cc2)O1 | inactive |
| COc1ccc(NC(=O)N(C)C[C@@H]2Oc3c(NC(=O)Nc4ccc(C(F)(F)F)cc4)cccc3C(=O)N([C@H](C)CO)C[C@@H]2C)cc1 | inactive |
| Clc1ccc(CSC(Cn2ccnc2)c2ccc(Cl)cc2Cl)cc1.O=[N+]([O-])O (configuration not stated) | active |
| Cc1noc(C)c1S(=O)(=O)Nc1ccc2c(c1)C(=O)N([C@H](C)CO)C[C@H](C)[C@H](CN(C)Cc1ccc(Cl)c(Cl)c1)OCCCC[C@@H](C)O2 | inactive |
| C=CCC[C@H](Cc1ccc(F)cc1)C(=O)O[C@H](CNC(=O)[C@@H](CC=C)CC(=O)N(CCO)Cc1ccccc1)c1ccccc1 | inactive |
| C[C@@H]1CCCCO[C@@H](CN(C)Cc2ccc3c(c2)OCO3)[C@@H](C)CN([C@@H](C)CO)C(=O)c2cc(NC(=O)Nc3ccc(C(F)(F)F)cc3)ccc2O1 | active |
| COc1ccc(S(=O)(=O)N(C)C[C@@H]2Oc3cc(C#CC4CC4)ccc3S(=O)(=O)N([C@@H](C)CO)C[C@@H]2C)cc1 | inactive |
| C[C@@H]1CN([C@H](C)CO)C(=O)c2c(c3ccccc3n2C)-c2ccccc2CO[C@H]1CN(C)C(=O)Nc1cccc(Cl)c1Cl | inactive |
| C=CCC[C@H](Cc1ccc(F)cc1)C(=O)O[C@H](CNC(=O)[C@@H](CC=C)CC(=O)N[C@H](CO)Cc1ccccc1)c1ccccc1 | active |
| NNC(=O)CCc1ccccc1 | inactive |
| CCS(=O)(=O)N1CC[C@]2(CC1)CN(CC1CCOCC1)[C@H](CO)c1c2c2ccc(cc2n1C)OC | inactive |
| C[C@@H]1CCCCO[C@@H](CN(C)Cc2ccc(Cl)c(Cl)c2)[C@@H](C)CN([C@@H](C)CO)C(=O)c2cc(NC(=O)CCC(F)(F)F)ccc2O1 | inactive |
| C=CC[C@H](CC(=O)N(CCO)Cc1ccccc1)C(=O)NC[C@H](OC(=O)[C@@H](CC=C)Cc1ccc(F)cc1)c1ccccc1 | active |
| C[C@@H]1CCCCO[C@@H](CN(C)S(=O)(=O)c2cccs2)[C@H](C)CN([C@H](C)CO)C(=O)c2cc(NC(=O)Nc3cccc4ccccc34)ccc2O1 | inactive |
| O=C(CCCCCNC(=O)OCc1ccc(CO[C@@H]2C[C@H](c3ccc(C(F)(F)F)cc3)C=C(C(=O)N3CCN(Cc4ccc5c(c4)OCO5)CC3)O2)cc1)NO | inactive |
| O=C(Nc1ccc(C(F)(F)F)cc1)Nc1cccc(Cl)c1 | active |
| C[C@@H]1CN([C@H](C)CO)C(=O)c2cccc(NC(=O)c3ccc(-c4nccs4)cc3)c2O[C@H]1CN(C)S(=O)(=O)c1ccc(Cl)cc1 | inactive |
| COc1ccc(NC(=O)Nc2ccc3c(c2)C(=O)N([C@@H](C)CO)C[C@H](C)[C@H](CN(C)Cc2ccc(C(=O)O)cc2)OCCCC[C@@H](C)O3)cc1 | inactive |
| CC(C)NC(=O)Nc1ccc2c(c1)C(=O)N([C@@H](C)CO)C[C@H](C)[C@H](CN(C)S(=O)(=O)c1cccs1)O2 | inactive |
| C[C@H](CO)N1C[C@H](C)[C@@H](CN(C)Cc2ccc(Oc3ccccc3)cc2)Oc2c(NC(=O)Nc3ccc(C(F)(F)F)cc3)cccc2C1=O | active |
| C[C@H]1CN([C@@H](C)CO)C(=O)Cc2cc(NC(=O)Nc3ccc(C(F)(F)F)cc3)ccc2O[C@H]1CN(C)Cc1ccc2c(c1)OCO2 | active |
| C=CCC[C@@H](Cc1ccc(F)cc1)C(=O)OC[C@@H](Cc1c[nH]c2ccccc12)NC(=O)[C@H](CC=C)CC(=O)N(CCO)Cc1ccccc1 | active |
| O=C1c2c(O)cccc2C(C2OC(CO)C(O)C(O)C2O)c2cc(CO)cc(O)c21 (configuration not stated) | inactive |
| COc1cccc(S(=O)(=O)N(C)C[C@@H]2Oc3cc(Br)ccc3S(=O)(=O)N([C@@H](C)CO)C[C@@H]2C)c1 | inactive |
